Bioassay records (PubChem BioAssay)
Sampled rows, rich in hits. Any-hit rate of the full collection: about 2.4%.
TNF death inh: blocks TNF-alpha induced death of Jurkat FADD-/- cells; Jurkat FADD-/- TNF necroptosis rescue, ATP luminescence, 24 h; 0 = TNF only, 100 = no-TNF cells; activation (protection from cell death), % at 10 µM; AID 463075; 220,000 compounds, 0.068% hits;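 active = activation, meaning protection from cell death, of at least 50% relative to plate controls; inactive = activation below 50%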;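 note: necroptosis triggered by 40 ng/mL TNF-alpha added together with compound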
WT yeast gro inh: growth inhibition of WT yeast, mitochondrial fusion screen | mitochondrial fusion phenotypic screen, WT strain | inhibition, % at 10 µM | 190,000 compounds, 2.1% hits | AID 1362; in the data active = inhibition above about 58%; tested in S. cerevisiae
Redox H2O2 prof: compounds producing H2O2 with reducing agent – biochemical, NIH compound library profiling, artefact control for MLSCN library redox annotation, primary screen; DTT-dependent redox cycling H2O2, phenol red/HRP absorbance; 100% = 100 µM peroxide control, 0% = buffer; activation, % at 10 µM; 200,000 compounds, 0.03% hits;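 active = activation of at least 50% relative to the plate's high and low controls in the primary single-dose screen; inactive = activation below 50%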;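 note: compound incubated with DTT at 0.8 mM final as the reducing agent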
zVAD death inh: L929 zVAD cell death inhibition; L929 zVAD necroptosis rescue, ATP luminescence, 24 h; with zVAD 60 µM; viability rescue, % at 10 µM; 220,000 compounds, 0.38% hits;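 active = activation, scaled between plate controls, above about 75%, limit read from the data; inactive = activation under that limit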;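 note: 0% = zVAD with DMSO and 100% = DMSO alone without zVAD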
PKD1 inh: inhibitors of human PKD1 kinase; PKD1 kinase fluorescence polarization assay; 200,000 compounds, 0.056% hits; inhibition, % (no concentration beside the values); Q15139; in the data active = inhibition above about 50%
PERK inhibitor: blocks human PERK kinase | 220,000 compounds, 0.17% hits | CHO PERK-DD fusion, SEAP luminescence translation reporter | inhibition, % at 5.6 µM;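 active = inhibition above the mean inhibition of all tested compounds plus 3 SD, set separately per screening campaign, cut at about 2.9% in these data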;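 note: PERK kinase domain activated by AP20187 dimerizer at 100 nM; 0% = DMSO with dimerizer and 100% = rapamycin at 8.4 µM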
Target sequence (Q9NZJ5 whole entry, looked up, the tested form may be a part): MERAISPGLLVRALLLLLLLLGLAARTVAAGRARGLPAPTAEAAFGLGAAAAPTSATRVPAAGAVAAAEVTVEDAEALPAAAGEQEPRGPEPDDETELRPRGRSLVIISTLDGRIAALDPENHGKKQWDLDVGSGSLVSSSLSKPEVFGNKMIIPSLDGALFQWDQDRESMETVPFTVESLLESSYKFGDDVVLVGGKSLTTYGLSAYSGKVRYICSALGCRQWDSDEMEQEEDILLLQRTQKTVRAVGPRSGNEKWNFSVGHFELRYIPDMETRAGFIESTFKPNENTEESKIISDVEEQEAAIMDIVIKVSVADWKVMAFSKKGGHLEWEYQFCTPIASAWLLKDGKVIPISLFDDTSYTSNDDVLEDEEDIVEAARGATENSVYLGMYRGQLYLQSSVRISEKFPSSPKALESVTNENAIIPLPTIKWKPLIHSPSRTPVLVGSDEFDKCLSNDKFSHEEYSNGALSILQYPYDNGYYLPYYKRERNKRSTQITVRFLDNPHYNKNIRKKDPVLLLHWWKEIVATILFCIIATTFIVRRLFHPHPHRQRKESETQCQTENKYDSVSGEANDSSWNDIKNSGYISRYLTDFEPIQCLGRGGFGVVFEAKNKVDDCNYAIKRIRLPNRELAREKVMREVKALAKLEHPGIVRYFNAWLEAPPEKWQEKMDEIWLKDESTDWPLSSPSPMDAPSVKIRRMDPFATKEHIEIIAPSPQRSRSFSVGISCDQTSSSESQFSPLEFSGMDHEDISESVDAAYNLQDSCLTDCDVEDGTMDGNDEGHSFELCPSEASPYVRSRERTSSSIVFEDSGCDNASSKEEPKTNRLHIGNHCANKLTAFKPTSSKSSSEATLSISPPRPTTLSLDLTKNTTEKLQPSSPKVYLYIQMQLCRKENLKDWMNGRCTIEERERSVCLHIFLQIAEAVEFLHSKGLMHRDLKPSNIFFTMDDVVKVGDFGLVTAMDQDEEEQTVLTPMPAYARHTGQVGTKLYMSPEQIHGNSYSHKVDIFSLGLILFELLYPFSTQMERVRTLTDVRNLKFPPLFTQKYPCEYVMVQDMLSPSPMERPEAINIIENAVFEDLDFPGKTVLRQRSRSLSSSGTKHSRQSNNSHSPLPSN
* marks the source's active call; other numbers are inactive results.

How did CC(=O)Nc1ccc(/C=N/NC(=O)CNC(=O)c2ccccc2)cc1 do in these assays?
TNF death inh: 0.3; WT yeast gro inh: 2.5; Redox H2O2 prof: -0.8; zVAD death inh: 1.0; PKD1 inh: -0.9; PERK inhibitor: 2.2

How did CCCCCCn1c(N2CCN(c3ccccc3)CC2)nc2c1c(=O)n(C)c(=O)n2C do in these assays?
TNF death inh: -2.9; WT yeast gro inh: 66.3*; Redox H2O2 prof: -5.0; zVAD death inh: 0.6; PKD1 inh: 4.0; PERK inhibitor: 0.0

How did Cc1cccc(-n2ncc3c(N4CCCc5ccccc54)ncnc32)c1 do in these assays?
TNF death inh: -2.0; WT yeast gro inh: 71.0*; Redox H2O2 prof: 0.1; zVAD death inh: -0.4; PKD1 inh: -3.7; PERK inhibitor: -0.5

How did CCOC(=O)Cc1c(Sc2ccccc2)c2cc(C)ccc2n1C do in these assays?
TNF death inh: 1.0; WT yeast gro inh: 68.0*; Redox H2O2 prof: -0.1; zVAD death inh: 0.4; PKD1 inh: -3.7; PERK inhibitor: 0.1

How did CC(=O)N(CC1CCCO1)c1nnc(-c2ccccn2)s1 (stereo not drawn) do in these assays?
TNF death inh: 65.1*; WT yeast gro inh: 11.2; Redox H2O2 prof: 2.0; zVAD death inh: 0.0; PKD1 inh: -13.7; PERK inhibitor: 0.3

Results for O=C(CSc1ccc(F)cc1)Nc1ccc(C2SCCS2)cc1 ?
TNF death inh: 4.8; zVAD death inh: 0.4; PERK inhibitor: 1.6

What do the screens show for `Cc1ccc2c(c1)c(Sc1ccccc1)c(CC(=O)O)n2C`?
TNF death inh: 1.4; WT yeast gro inh: -31.3; Redox H2O2 prof: 0.1; zVAD death inh: 3.2; PKD1 inh: -3.4; PERK inhibitor: 0.7

How did CC1CN(Cc2ccccc2)c2ccccc2NC1=S (stereo not drawn) do in these assays?
TNF death inh: -3.2; WT yeast gro inh: 67.4*; Redox H2O2 prof: -0.1; zVAD death inh: -0.7; PKD1 inh: 10.0; PERK inhibitor: 0.0

What do the screens show for `Cn1c(/N=C/c2cccs2)nc2ccccc21`?
TNF death inh: 0.2; WT yeast gro inh: 5.5; Redox H2O2 prof: -0.5; zVAD death inh: -0.3; PKD1 inh: -13.7; PERK inhibitor: 0.5

What do the screens show for `O=C(CN1CCN(c2ncccn2)CC1)N1CCCc2c1c(=O)oc1ccc(O)cc21`?
TNF death inh: -0.8; WT yeast gro inh: 4.1; Redox H2O2 prof: 1.0; zVAD death inh: -0.4; PKD1 inh: 12.1; PERK inhibitor: 1.0

What do the screens show for `O=C(Oc1ccc2ccccc2c1Cl)N1CCCCCC1`?
TNF death inh: 1.5; WT yeast gro inh: 81.1*; Redox H2O2 prof: 0.4; zVAD death inh: 2.4; PKD1 inh: -7.0; PERK inhibitor: 1.0

Results for COc1cc(CNc2nnnn2C)ccc1OCc1c(F)cccc1Cl ?
TNF death inh: 0.7; WT yeast gro inh: 3.1; Redox H2O2 prof: -0.2; zVAD death inh: 0.6; PKD1 inh: -12.1; PERK inhibitor: 1.4

What do the screens show for `CCOc1ccc(NC(C)c2cc(Cl)ccc2O)cc1` (stereo not drawn)?
TNF death inh: 1.1; WT yeast gro inh: 6.7; Redox H2O2 prof: -0.3; zVAD death inh: 0.1; PKD1 inh: 2.2; PERK inhibitor: 0.7

How did CCN1/C(=C/c2ccc3cc(C)ccc3[n+]2CC)Sc2ccccc21 do in these assays?
TNF death inh: -11.8; WT yeast gro inh: 66.5; Redox H2O2 prof: 0.6; zVAD death inh: 9.3; PKD1 inh: -25.1; PERK inhibitor: -0.8

How did Cc1ccc(-c2nn(-c3ccccc3)cc2CSC(=N)N)cc1 do in these assays?
TNF death inh: -25.3; WT yeast gro inh: 80.7*; Redox H2O2 prof: 4.4; zVAD death inh: 16.8; PKD1 inh: -9.6; PERK inhibitor: -1.0

How did COc1ccc(C2C3=C(CC(C)(C)CC3=O)Oc3ncn(Cc4ccccc4)c(=N)c32)cc1 (stereo not drawn) do in these assays?
TNF death inh: -0.7; WT yeast gro inh: 97.2*; Redox H2O2 prof: -0.1; zVAD death inh: -1.8; PKD1 inh: 4.0; PERK inhibitor: -2.9

How did CCS(=O)(=O)N1CCC(C(=O)NCc2ccc(F)cc2Cl)CC1 do in these assays?
TNF death inh: -0.6; WT yeast gro inh: 6.9; Redox H2O2 prof: 3.3; zVAD death inh: 0.2; PKD1 inh: -6.3; PERK inhibitor: 0.6
